# High-throughput results: PubChem BioAssay, Broad Institute
# Sampled rows, rich in hits. Any-hit rate of the full collection: about 1.5%.
# CASP6 VEID inh: caspase-6 (human) enzyme inhibition | P55212 | hit rate 0.53% among 350,000 | AID 686996 | inhibition, % at 12.5 µM | purified caspase-6, Z-VEID-R110 cleavage fluorescence;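 active means mean inhibition across replicates at least about 35%, with every replicate also reaching that limit, limit read from the data; inconclusive means only one of the two criteria met; inactive means neither criterion met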;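 further: 0% = median of neutral control wells and 100% = no fluorescence left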
# Target sequence (P55212 24-179 limits assumed): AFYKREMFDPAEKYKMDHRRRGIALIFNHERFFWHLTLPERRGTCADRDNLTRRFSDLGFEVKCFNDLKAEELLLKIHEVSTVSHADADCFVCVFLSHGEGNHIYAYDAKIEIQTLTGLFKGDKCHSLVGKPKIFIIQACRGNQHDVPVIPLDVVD
# Target sequence (P55212 194-293 limits assumed): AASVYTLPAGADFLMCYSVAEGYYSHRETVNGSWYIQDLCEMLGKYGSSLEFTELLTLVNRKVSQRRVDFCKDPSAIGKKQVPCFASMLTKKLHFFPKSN
# RAD52 inh: inhibitors of human RAD52 DNA annealing. recombinant RAD52 DNA annealing, FRET fluorescence. inhibition, % at 18.7 µM. hit rate 0.46% among 360,000. AID 651710;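 active means every replicate showing at least 50% inhibition; inconclusive means mean inhibition at least 50% but not in every replicate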
# Target sequence (P43351 whole entry, looked up): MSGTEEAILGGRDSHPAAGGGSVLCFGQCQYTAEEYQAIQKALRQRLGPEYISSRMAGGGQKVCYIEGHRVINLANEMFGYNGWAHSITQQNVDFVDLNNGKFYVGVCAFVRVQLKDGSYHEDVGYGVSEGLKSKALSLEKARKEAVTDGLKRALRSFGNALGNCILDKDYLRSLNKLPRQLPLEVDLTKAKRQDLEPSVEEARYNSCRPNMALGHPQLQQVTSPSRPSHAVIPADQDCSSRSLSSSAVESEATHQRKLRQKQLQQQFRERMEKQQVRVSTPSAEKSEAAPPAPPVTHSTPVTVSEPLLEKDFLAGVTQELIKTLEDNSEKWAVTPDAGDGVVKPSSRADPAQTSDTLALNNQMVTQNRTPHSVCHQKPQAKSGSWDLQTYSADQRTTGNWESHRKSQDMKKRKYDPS
# NSD2 inh: NSD2 (human) methyltransferase inhibition; NSD2 peptide methylation, AlphaScreen, 120 min; inhibition, % at 12.5 µM; hit rate 0.54% among 310,000; AID 743445; in the data active means inhibition above about 50%
# MLL AF4-AF9 inh: inhibitors of human MLL-AF4/AF9 interaction; P42568; AlphaScreen, biotin-AF4 peptide binding to FLAG-AF9; inhibition, % at 10 µM; hit rate 0.47% among 350,000; AID 651704;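 active means every replicate reaching a set inhibition limit, whatever the replicate mean, cut at about 25% in these data; inconclusive means mean inhibition reaches that limit but some replicates miss it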;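 further: 0% = plate neutral control median and 100% = total signal loss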
# miR122 inh: inhibitors of miR-122 in Huh7 cells; Huh7 miR-122 Renilla luciferase sensor, 48 h; neutral wells = 0, positive control = 100; activation (reporter increase), % at 12.5 µM; hit rate 0.3% among 340,000;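 active means mean replicate activation score at least 90 and every replicate individually at or above 90; inconclusive means only one of the two criteria met; inactive means neither criterion met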;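 further: higher luciferase means less miR-122 activity so hits act as miR-122 inhibitors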
# * marks the source's active call; other numbers are inactive results; ? = inconclusive; nt = not tested or not shown; ! = a repeat was not active; [ ] = another dose, or the depositor's remark.
SMILES,CASP6 VEID inh,RAD52 inh,NSD2 inh,MLL AF4-AF9 inh,miR122 inh
O=[N+]([O-])c1cc(O)c2ncccc2c1,46.9*,-17.2,21.7,-3.9,nt
CC(C)CC#Cc1cnc2c(c1)C(=O)N([C@@H](C)CO)C[C@@H](C)[C@H](CN(C)C(=O)c1cnccn1)O2,6.2,-8.2,nt,1.1,-2.2[16.7 µM]
C[C@@H]1CN([C@H](C)CO)C(=O)c2cc(-c3ccncc3)cnc2O[C@@H]1CN(C)C(=O)c1ccc(F)cc1,1.6,5.5,nt,-3.9,0.5[16.7 µM]
C[C@@H]1CN([C@H](C)CO)C(=O)c2cc(N(C)C)ccc2O[C@@H]1CN(C)Cc1ccccc1,0.5,-6.4,nt,-1.4,6.0[16.7 µM]
O=C(NCCO)Nc1ccc2nsnc2c1,0.1,-14.3,1.0,-0.4,nt
C[C@@H]1CN([C@H](C)CO)C(=O)c2cc(NC(=O)CCC(F)(F)F)ccc2O[C@@H](C)CCCCO[C@@H]1CN(C)C(=O)CCC(F)(F)F,-0.9,11.6,nt,-2.4,-5.2[16.7 µM]
O=C(Cc1nnc(NC(=O)c2ccccc2)s1)N/N=C/c1ccc(O)cc1,4.1,-13.9,1.2,1.4,1.9
O=C(Cn1nc(CNc2ccc(Br)cc2)[n+]2c1CCCCC2)c1ccc([N+](=O)[O-])cc1,16.4,34.5,11.7,27.6*,0.5
Cc1ccccc1NC(=O)Nc1ccc2c(c1)C(=O)N(C)[C@H]1CC[C@@H](CC(=O)NCC3CC3)O[C@H]1CO2,-1.2,8.0,nt,0.9,217.8*[16.7 µM]
Cc1ccc(NS(=O)(=O)c2cccc(C(=O)N3CCCCCCC3)c2)cc1,-1.6,0.3,3.1,-34.0,nt
CCOCC(=O)Nc1nc2ccc(OC)cc2s1,nt,nt,49.2,nt,-6.7
O=S(=O)(Nc1c(S(=O)(=O)c2ccccc2)c2nc3ccccc3nc2n1C1CCCCC1)c1ccccc1,41.3*,-16.6,140.5*,-46.9,-0.8
O=C1C2C3C=CC(C3)C2C(=O)N1/N=C/c1ccc(-c2ccccc2[N+](=O)[O-])o1 (configuration not stated),nt,nt,3.5,nt,-3.1
CC[C@H](C)/C=C(C)/C=C/C1=CC2=CC(=O)[C@]3(C)OC(=O)[C@@H](C(C)=O)[C@@H]3C2=CO1,19.2,-114.5,nt,3.7,-1.1
CCOc1ccccc1N1CCN(C(=O)c2ccncc2)CC1,nt,nt,-1.0,nt,nt
COc1ccccc1NC(=O)N1CC[C@@H]2[C@H]1c1cc(C#Cc3ccc(F)cc3)ccc1N(C)[C@@H]2CO,-1.6,70.1*,nt,-2.8,1.4[16.7 µM]
COc1cc(OC)c2c(-c3ccccc3)cc(=O)oc2c1C(CCN1CCCC(C)C1)c1ccc2c(c1)OCO2 (configuration not stated),-3.1,17.0,nt,31.9*,63.0
COc1ccc2c3c(n(C)c2c1)[C@H](CO)N(Cc1ccc(Cl)cc1)CC31CN(CC2CC2)C1,nt,nt,nt,-0.8,nt
Cc1ccc(OCC(=O)N(Cc2ccccc2)c2ccccn2)cc1,1.7,-3.0,-2.0,-1.3,10.3
C[C@@H]1CN([C@H](C)CO)C(=O)c2cc(-c3ccccc3)cnc2O[C@H]1CN(C)C(=O)c1ccccc1F,nt,-5.9,nt,0.8,nt
Cc1cccc(C)c1NC(=S)NC(C)CCc1ccccc1 (configuration not stated),0.2,-10.5,1.1,-3.1,100.4*
COc1cccc(CN2[C@H](CO)[C@H](c3ccccc3)C23CN(C(=O)C2CCOCC2)C3)c1,-2.7,-15.2,nt,0.1,nt
COc1ccc(C2=NN(C(C#N)c3ccc(OC)cc3)C(c3ccccc3)C2)cc1 (configuration not stated),-4.1,-217.4,-4.2,29.0*,3.3
C[C@H]1CCCCO[C@H](CN(C)C(=O)Nc2ccc(F)cc2)[C@@H](C)CN([C@@H](C)CO)C(=O)c2cc(NC(=O)Cc3ccccc3)ccc2O1,43.1*,-28.5,nt,-0.6,-7.1[16.7 µM]
COc1cccc(C(=O)N2CCN(Cc3ccc(OC)cc3OC)CC2)c1,41.5*,-19.2,-1.3,-1.1,-0.6
SMILES,CASP6 VEID inh,RAD52 inh,NSD2 inh,MLL AF4-AF9 inh,miR122 inh
Cc1nc2c(n1O)CCC/C2=N\O,nt,nt,2.8,nt,-0.8
Cc1ccccc1-c1cnc(C(O)c2ccc(F)c(F)c2)[nH]1 (configuration not stated),2.1,-9.8,1.3,3.8,92.9*
COc1ccc2c3c(n(C)c2c1)[C@H](CO)N(Cc1ccc(Cl)cc1)CC31CCN(CC2CC2)CC1,-1.8,16.6,nt,29.5*,nt
CCCN(C)C[C@@H]1Oc2cc(C#CCC(C)C)ccc2S(=O)(=O)N([C@@H](C)CO)C[C@@H]1C,0.0,51.1*,nt,6.8,-4.0[16.7 µM]
CC(C)NC(=O)N(C)C[C@H]1Oc2ncc(C#Cc3ccccc3F)cc2C(=O)N([C@@H](C)CO)C[C@@H]1C,0.4,-7.8,nt,-5.8,7.8[16.7 µM]
O=C(COC(=O)c1ccc([N+](=O)[O-])o1)NCc1ccccc1,24.6,-29.4,6.7,3.2,nt
Cc1c(C(=O)N(Cc2ccc(N(C)C)cc2)C2CCS(=O)(=O)C2)oc2ccccc12 (configuration not stated),-0.1,-11.4,6.9,61.1*,nt
O=[N+]([O-])c1ccc(Cl)c(S(=O)(=O)Nc2ccc3cn[nH]c3c2)c1,0.6,6.0,-0.4,-3.2,nt
O=S(=O)(c1ccc(F)cc1)N1CC[C@@H]2[C@H](CO)Nc3ccc(-c4ccccc4F)cc3[C@@H]21,0.3,-3.8,nt,2.0,-9.0[16.7 µM]
Cc1ccc(S(=O)(=O)N(C)C[C@@H]2Oc3c(NC(=O)NC4CCCCC4)cccc3C(=O)N([C@H](C)CO)C[C@H]2C)cc1,2.2,-10.6,nt,-1.5,-7.5[16.7 µM]
COc1ccc2c3c(n(C)c2c1)[C@@H](CO)N(Cc1ccc(Cl)cc1)CC31CCN(CC2CC2)CC1,0.7,14.4,nt,37.0*,nt
Cc1cc(NC(=O)C2CC(=O)N(c3cccc(C)c3C)C2)no1 (configuration not stated),-1.7,-3.1,-1.7,44.1*,0.6
CCN1CCN(C(=O)c2cccc(S(=O)(=O)Nc3c(C)n(C)n(-c4ccccc4)c3=O)c2)CC1,nt,nt,0.7,nt,nt
CCC(=O)Nc1ccc(C(=O)Nc2cccc(C)n2)cc1,nt,nt,1.3,nt,218.5*
CCCNC(=O)Nc1ccc2c(c1)OC[C@@H](C)N(C(=O)C1CCCCC1)C[C@@H](C)[C@@H](OC)CN(C)C2=O,-0.2,-0.2,nt,0.6,7.2[16.7 µM]
O=C(Nc1nccs1)[C@H]1[C@H](CO)[C@H]2Cn3c(cccc3=O)[C@H]2N1C(=O)C1CC1,-0.2,0.7,nt,-3.0,nt
Cc1cc(Cl)ccc1OCCCC(=O)N1CCCCC1,nt,nt,-3.1,nt,-7.8
O=C(C[C@@H]1CC[C@@H](NC(=O)Nc2ccccc2)[C@H](CO)O1)NCc1ccccn1,-2.5,-2.1,nt,0.4,nt
C[C@@H]1CN([C@@H](C)CO)C(=O)c2cccc(NS(=O)(=O)c3cn(C)cn3)c2O[C@H]1CN(C)C(=O)Nc1ccc2c(c1)OCO2,-1.3,-10.0,nt,-2.2,-7.3[16.7 µM]
CCCCNC(=O)O[C@@H]1C[C@@H]2CCN3C(=O)CCC[C@H]([C@H]1CC)[C@H]23,-2.4,-15.7,nt,94.2*,-8.2
Cc1ccc(S(=O)(=O)Nc2ccc3c(c2)C(=O)N([C@H](C)CO)C[C@H](C)[C@@H](CN(C)S(=O)(=O)c2c(C)noc2C)OCCCC[C@H](C)O3)cc1,0.5,-45.3,nt,1.2,2.1[16.7 µM]
CCn1c(CCNC(=O)c2ccc(OC)cc2)nnc1SCC(=O)Nc1ccccc1F,1.6,-10.4,-3.0,-0.8,119.7*
Cc1ccc(NC(=O)Nc2nnc(-c3ccccc3)o2)cc1,38.4*,-0.7,-0.3,-1.1,nt
